# Data: PubChem BioAssay AID463190 (Sanford-Burnham Center for Chemical Genomics, 2010)
# In all, about 330,000 compounds went through this assay and about 7,300 (2.2%) were called active. What follows is part of a selection rich in actives, with near analogues and random picks from the rest. Values without a mark were called inactive.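 Rule for the calls: active = inhibition of at least 40%; inactive = the rest.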
# Experiment: growth inhibitors of tim10-1 mutant yeast, primary screen, luminescence, uHTS (AID 463190);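 note: mutant grown at 25 °C; 0% = DMSO wells with yeast and 100% = wells holding no yeast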
# Conditions: S. cerevisiae tim10-1 ts strain growth, BacTiter-Glo, 24 h; at 20 µM; stronger effect = higher value
row,SMILES,inhibition
1,COc1ccc(-c2cc3ncccc3cn2)cc1,8.87%
2,CCC(C(=O)OCC(=O)Nc1c(Cl)cc(Cl)cc1Cl)c1ccccc1 (stereo not drawn),39.5%
3,C/C(=N\NC(=O)c1cc2c(s1)CCC(C)C2)c1cccnc1 (stereo not drawn),39.6%
4,Cc1ccc(C(=O)Nc2c(C#N)c(C)c(C)n2Cc2ccccc2)cc1,17.9%
5,COc1ccnc(Oc2ccccc2)n1,-10.3%
6,O=C(NC1CCCC1)c1cc(-c2ccccc2)on1,-21.5%
7,COc1cccc(Cn2cnc3c([N+](=O)[O-])c(C)c(C)cc32)c1,41% (active)
8,O=C(CCN1C(=O)c2ccncc2C1=O)Nc1cc(F)ccc1F,7.78%
9,COc1ccccc1OCCNCC(O)COc1cccc2[nH]c3ccccc3c12 (stereo not drawn),22.3%
10,CCOc1ccc(C2C(C#N)=C(N)N(N(C)C)C3=C2C(=O)CCC3)cc1 (stereo not drawn),12.1%
11,O=C(O)C1C2C=CC(C2)C1C(=O)NCc1ccccc1 (stereo not drawn),-21.1%
12,Cc1cc([N+](=O)[O-])nn1CCCC(=O)Nc1cccnc1Cl,16.8%
13,CCCCN=C1C([N+](=O)[O-])=CC=C2C1=NC1(CCCCC1)N2O,9%
14,O=C(NCc1ccncc1)c1ccc(NS(=O)(=O)c2cccc([N+](=O)[O-])c2)cc1,-9.55%
15,N#Cc1c(-c2ccccc2)nc(SCc2ccc([N+](=O)[O-])cc2)[nH]c1=O,16.7%
16,COC(=O)c1sccc1NC(=O)COc1ccc(Cl)cc1,7.8%
17,Clc1cccc(-c2nc(NCC3CCCO3)c3ccccc3n2)c1 (stereo not drawn),17.9%
18,O=C(Oc1c(-c2ccco2)oc2ccccc2c1=O)c1cccnc1,45.4% (active)
19,COc1ccc(-n2c(=O)[nH]c3cc(C(=O)NCCc4ccc(OC)c(OC)c4)ccc3c2=O)c(OC)c1,7.83%
20,CCOC(=O)N1CCC(N2Cc3cccc(C(=O)Nc4ccc(S(=O)(=O)N(CC)CC)cc4)c3C2=O)CC1,17.7%
21,O=C(NC1(C(F)(F)F)NC(=O)N(Cc2cccnc2)C1=O)c1ccccc1Cl (stereo not drawn),9.72%
22,CCOc1ccc(NC(=O)C2CC(=O)N=C(N)S2)cc1 (stereo not drawn),3.69%
23,CCCCCCSc1nsc(N)n1,26.2%
24,O=C1/C(=C\c2ccccc2Cl)SC(=S)N1CCC(=O)N1CCCc2ccccc21,41.3% (active)

row,SMILES,inhibition
1,O=C(CS(=O)(=O)c1ccccc1)Nc1ccc(S(=O)(=O)Nc2ccccn2)cc1,0.086%
2,COc1ccc(C2Nc3ccccc3C(=O)N2c2ccc(Cl)cc2)cc1Cn1cc([N+](=O)[O-])cn1 (stereo not drawn),28%
3,CCOC(=O)C1=C(c2ccccc2)NC(=O)NC1c1cc(OC)c(OC)cc1OC (stereo not drawn),2.13%
4,Cc1nc2sc(C(=O)c3ccccc3)c(N)c2c2c1CCCC2,42.2% (active)
5,CCc1ccc(S(=O)(=O)Nc2ccc(C)c(NS(C)(=O)=O)c2)cc1,-0.664%
6,COc1cc(/C=N/n2c(C)n[nH]c2=S)ccc1OCc1ccccc1,34.8%
7,CCn1nccc1C(=O)Nc1ccc(Cl)c(Cl)c1,44% (active)
8,COc1cc(SC)ccc1C(=O)NCCOc1ccccc1Cl,20%
9,CC12COC3(C(=O)Nc4ccc(Cl)cn4)CC1CCC32C (stereo not drawn),33.3%
10,COc1ccc(S(=O)(=O)Nc2ccc(O)c(Sc3nc4ccccc4s3)c2)cc1,44.6% (active)
11,COc1cc(/C=C/C2=CC(C)(C)NC(=S)N2)cc(OC)c1OC,16.4%
12,CCOC(=O)Cc1csc(SCc2cc(=O)oc3cc(O)ccc23)n1,12.7%
13,Cc1cc(F)ccc1NC(=O)C(C)n1c2ccccc2c2nc(=O)cc(C)n21 (stereo not drawn),13.9%
14,Cc1onc(-c2ccccc2Cl)c1C(=O)OCC(=O)c1ccccc1,11.7%
15,O=C(CCc1ccccc1)NNC(=O)COc1ccc(Cl)cc1,0.762%
16,O=C(NC1(C(F)(F)F)NC(=O)N(C2CCCCC2)C1=O)c1ccco1 (stereo not drawn),9.83%
17,CCOc1ccc(C(CC(=O)O)NC(=O)Cc2ccccc2)cc1OC (stereo not drawn),-13.2%
18,CCc1ccccc1NC1c2ccccc2C(=O)N1c1cccnc1 (stereo not drawn),36.7%
19,CCCCn1ccnc1C(=O)c1cccc(S(=O)(=O)N2c3ccccc3CC2C)c1 (stereo not drawn),29.3%
20,O=C(c1cnc(Cl)c(Cl)c1)N1CCN(S(=O)(=O)c2ccc(F)cc2)CC1,3.46%
21,Cc1ccc(N2CC(C(=O)N3CCC4(CC3)CC(=O)c3ccccc3O4)CC2=O)cc1C (stereo not drawn),1.3%
22,CC1=NN(C(N)=S)C(=O)C1N=Nc1cc(Cl)ccc1Cl (stereo not drawn),38.6%
23,O=C(Cc1ccc2c(c1)CCCC2)Nc1ccccc1Cl,10.5%
24,CCc1ccccc1NC(=O)CCOc1ccccc1,11.8%

row,SMILES,inhibition
1,CNC(=O)c1[nH]cnc1C(=O)N[C@@H](CC(C)C)C(=O)OCc1ccccc1,18.1%
2,CCCCn1c(=S)[nH]c2cc(S(=O)(=O)N3CCCCC3)ccc21,19.1%
3,O=C1c2ccccc2C(=O)c2c1cccc2N1CCN(CCO)CC1,15.9%
4,Cc1ccc(C(=O)O/N=C(\N)c2ccccn2)cc1Cl,26.8%
5,CC(=O)c1cc(C#N)c(SCC(=O)Nc2nccs2)nc1C,-56.3%
6,COc1ccc2c(CC(=O)N3CCc4cc(OC)c(OC)cc4C3)coc2c1,8.12%
7,Cc1cc(OCCCC(=O)NCCN2C(=O)S/C(=C\c3cccnc3)C2=O)ccc1Cl,19.9%
8,OC1CN=C2Sc3ccccc3N2C1 (stereo not drawn),10.5%
9,NS(=O)(=O)c1ccc(N2C(=O)C3C4CC(C(Br)C4Br)C3C2=O)cc1 (stereo not drawn),-7.31%
10,Cc1ccc2c(c1)c1ncnc(N3CCc4ccccc4C3)c1n2C,44% (active)
11,COC(=O)CN1C(=O)[C@H]2[C@@H](/C=C/c3ccccc3)N3C(=O)CN(Cc4ccccc4)C(=O)[C@@]3(Cc3ccccc3)[C@H]2C1=O,8.2%
12,CN1CCN(c2ccccc2NC(=O)COc2ccc(C3CCCCC3)cc2)CC1,42.9% (active)
13,S=C(NCCCc1ccccc1)Nc1ccc(Br)cc1,64.1% (active)
14,O=C(Nc1ccc(C(=O)NCc2ccccc2Cl)cc1)C1=CSCCO1,-4.56%
15,N#C/C(=C\c1cccnc1)C(=O)Nc1ccc(SC(F)F)cc1,52.5% (active)
16,COc1ccc2c(c1)C(NS(=O)(=O)OCC(Cl)(Cl)Cl)CCC2 (stereo not drawn),45.1% (active)
17,O=C(c1ccccn1)c1ncc(C(F)(F)F)cc1Cl,7.58%
18,O=C(COC(=O)/C=C/c1ccc(S(=O)(=O)N2CCCCCC2)cc1)NCc1ccccc1Cl,35.9%
19,COc1ccc(-c2nc3cnccn3c2NC(C)(C)CC(C)(C)C)cc1O,32.9%
20,S=c1[nH]nc(-c2cccnc2)n1/N=C/C(Cl)=C\c1ccccc1,41.6% (active)
21,CCC1CCCCN1S(=O)(=O)Cc1ccccc1Cl (stereo not drawn),25.3%
22,Cc1ccc(N2CCN(C(=O)c3cccs3)CC2)c(C)c1,-6.62%
23,CCn1c(Cc2ccccc2)nnc1SCc1nc2ccccc2c(=O)[nH]1,8.33%
24,COC(=O)c1ccccc1NC(=O)C1CC(=O)N(c2ccc(OC)cc2)C1 (stereo not drawn),3.6%

row,SMILES,inhibition
1,C=CCNC(=S)N1CCN(CCN=Cc2c(C)[nH]n(-c3ccc([N+](=O)[O-])cc3)c2=O)CC1,43.4% (active)
2,COc1ccc(C(C#N)(CC(=O)O)c2cnccn2)cc1OC (stereo not drawn),-2.88%
3,O=C(N/N=C/c1cccnc1)c1ccc(NC(=O)c2ccc(F)cc2)cc1,-1.83%
4,CN(C)C(=O)c1ccc2c(c1)C1C3CCC(C3)C1C(c1ccccc1)N2 (stereo not drawn),46% (active)
5,O=S(=O)(Nc1cc(Cl)ccc1N1CCOCC1)c1ccccc1Cl,12%
6,COc1ccc2nc(N3CCN(C(=O)c4ccc([N+](=O)[O-])o4)CC3)sc2c1,42.2% (active)
7,O=C(CN(C(=O)c1csnn1)c1cccc(Cl)c1)NC1CCCC1,17.6%
8,CC1CCCCN1C(=S)NCc1ccccc1 (stereo not drawn),-0.074%
9,COC(=O)c1ccc(NC(=O)c2ccccc2NS(=O)(=O)c2ccccc2)cc1,40.3% (active)
10,O=C(N/N=C/c1ccc([N+](=O)[O-])cc1)C(=O)N1CCCC1,17.3%
11,Fc1cccc(Cl)c1CSc1ccc(-c2ccco2)nn1,45.4% (active)
12,COc1ccc(/C=C/C2=CC(C)(C)NC(=S)N2)c(OC)c1,42.8% (active)
13,NS(=O)(=O)c1ccc(CCNC(=O)c2ccc([N+](=O)[O-])cc2[N+](=O)[O-])cc1,2.98%
14,COCCCn1c(SCc2cccc(OC)c2)nc2cc(OC)c(OC)cc2c1=N,28.6%
15,Cc1ccc(C(C[N+](=O)[O-])c2c(C)cc3ccccn23)cc1 (stereo not drawn),41.6% (active)
16,O=C(CC1(O)C(=O)N(CN2CCOCC2)c2ccccc21)c1ccccc1 (stereo not drawn),15.9%
17,CCOc1ccc(-n2c(SC(C)C(=O)OC)nc3c(c2=O)SCC3)cc1 (stereo not drawn),10.7%
18,CCOC(=O)C1=C(C)NC(=O)N(C(C)=O)C1c1ccc(Cl)cc1 (stereo not drawn),26.5%
19,Cc1cc(C)cc(NC(=S)NCc2ccc(F)cc2)c1,23.8%
20,CC(C)C(O)C1CCN(Cc2nc(Cc3ccccc3Cl)no2)CC1 (stereo not drawn),15.8%
21,S=c1ccc2ccccc2[nH]1,8.36%
